Active and inactive are the calls of the source.
Assays:
[1] = system: PRMT1 (protein arginine N-methyltransferase 1); assay: PRMT1 binders on small-molecule microarrays, primary screen, biochemical, small-molecule microarray, 635 nm fluorescence (AID 1088); settings: small-molecule microarray binding, higher = more signal;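 note: binding of Prmt1 protein to compounds spotted on small-molecule microarray slides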
[2] = yeast growth modulation, basal conditions, primary screen, YJM789 clinical isolate, OD600, 24 h (AID 1089);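 note: growth of clinical yeast isolate S. cerevisiae YJM 789 seeded 1000 cells per well; test concentration not given here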; settings: S. cerevisiae YJM789 growth, higher = more signal, called active from +8 up or from −8 down
[3] = fission yeast growth modulation, primary screen, strain 972, OD600, 24 h, no modulator (AID 1090);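 note: basal condition with compound alone and no growth modifier present; test concentration not given here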; settings: S. pombe 972 growth, higher = more signal, called active from +8 up or from −8 down
[4] = S. cerevisiae growth modulation with rapamycin, primary screen, strain BY4716, OD600, 96 h (AID 1091); settings: higher = more signal, called active from +8 up or from −8 down; note: test concentration not given here
[5] = biological target: Torsin-1A-interacting protein 2 (Homo sapiens) (UniProt Q8NFQ8); assay: LULL1 binders on small-molecule microarray, primary screen, cell lysate, human LULL1 lysate, 635/667 nm fluorescence (AID 1092); settings: hLULL1 lysate binding, 635 nm fluorescence, higher = more signal;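 note: probe is lysate of COS7 cells overexpressing human LULL1; score merges per-feature 667 nm fluorescence with signal-to-noise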
Sequence of Torsin-1A-interacting protein 2 (Homo sapiens) (Q8NFQ8 whole entry, looked up): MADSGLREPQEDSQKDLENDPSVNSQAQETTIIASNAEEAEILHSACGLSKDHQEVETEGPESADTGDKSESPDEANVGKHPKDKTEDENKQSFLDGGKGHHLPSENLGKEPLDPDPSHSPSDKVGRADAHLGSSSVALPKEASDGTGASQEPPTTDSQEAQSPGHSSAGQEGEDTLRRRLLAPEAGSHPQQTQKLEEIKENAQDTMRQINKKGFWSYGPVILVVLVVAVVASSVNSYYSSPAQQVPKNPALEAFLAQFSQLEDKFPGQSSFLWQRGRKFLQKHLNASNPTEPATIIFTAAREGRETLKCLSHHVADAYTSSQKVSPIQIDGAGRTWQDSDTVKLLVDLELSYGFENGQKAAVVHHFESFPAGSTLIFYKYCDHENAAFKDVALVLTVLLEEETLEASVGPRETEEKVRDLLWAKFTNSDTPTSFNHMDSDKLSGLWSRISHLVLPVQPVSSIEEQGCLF

[6] = E. coli growth modulation, two-sided OD650, primary screen, E. coli filamentation project, strain DRC41, 24 h (AID 1093); settings: OD650, 24 h, higher = more signal, called active from +8 up or from −8 down;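 note: MC1000 strain lacking acrAB efflux and sulA so SOS filamentation is blocked; test concentration not given here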
[7] = small-molecule microarray binders of probe aLefty2, primary screen, biochemical, biotinylated probe, 635/667 nm fluorescence (AID 1094); settings: higher = more signal;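 note: score merges spot fluorescence near 667 nm with spot signal-to-noise ratio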
[8] = system: Noggin (protein binding on small-molecule microarray); assay: Noggin binders on small-molecule microarray, primary screen, biochemical, 635/667 nm fluorescence (AID 1095); settings: 635 nm fluorescence, higher = more signal;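 note: score merges 667 nm feature fluorescence with signal to noise over triplicate slides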
[9] = biological target: Neurogenic locus notch homolog protein 3 (Homo sapiens) (UniProt Q9UM47); assay: NOTCH3 binders on small-molecule microarray, primary screen, biochemical, 635/667 nm fluorescence (AID 1096); settings: NOTCH3 binding, 635 nm fluorescence, higher = more signal
Sequence of Neurogenic locus notch homolog protein 3 (Homo sapiens) (Q9UM47 whole entry, looked up): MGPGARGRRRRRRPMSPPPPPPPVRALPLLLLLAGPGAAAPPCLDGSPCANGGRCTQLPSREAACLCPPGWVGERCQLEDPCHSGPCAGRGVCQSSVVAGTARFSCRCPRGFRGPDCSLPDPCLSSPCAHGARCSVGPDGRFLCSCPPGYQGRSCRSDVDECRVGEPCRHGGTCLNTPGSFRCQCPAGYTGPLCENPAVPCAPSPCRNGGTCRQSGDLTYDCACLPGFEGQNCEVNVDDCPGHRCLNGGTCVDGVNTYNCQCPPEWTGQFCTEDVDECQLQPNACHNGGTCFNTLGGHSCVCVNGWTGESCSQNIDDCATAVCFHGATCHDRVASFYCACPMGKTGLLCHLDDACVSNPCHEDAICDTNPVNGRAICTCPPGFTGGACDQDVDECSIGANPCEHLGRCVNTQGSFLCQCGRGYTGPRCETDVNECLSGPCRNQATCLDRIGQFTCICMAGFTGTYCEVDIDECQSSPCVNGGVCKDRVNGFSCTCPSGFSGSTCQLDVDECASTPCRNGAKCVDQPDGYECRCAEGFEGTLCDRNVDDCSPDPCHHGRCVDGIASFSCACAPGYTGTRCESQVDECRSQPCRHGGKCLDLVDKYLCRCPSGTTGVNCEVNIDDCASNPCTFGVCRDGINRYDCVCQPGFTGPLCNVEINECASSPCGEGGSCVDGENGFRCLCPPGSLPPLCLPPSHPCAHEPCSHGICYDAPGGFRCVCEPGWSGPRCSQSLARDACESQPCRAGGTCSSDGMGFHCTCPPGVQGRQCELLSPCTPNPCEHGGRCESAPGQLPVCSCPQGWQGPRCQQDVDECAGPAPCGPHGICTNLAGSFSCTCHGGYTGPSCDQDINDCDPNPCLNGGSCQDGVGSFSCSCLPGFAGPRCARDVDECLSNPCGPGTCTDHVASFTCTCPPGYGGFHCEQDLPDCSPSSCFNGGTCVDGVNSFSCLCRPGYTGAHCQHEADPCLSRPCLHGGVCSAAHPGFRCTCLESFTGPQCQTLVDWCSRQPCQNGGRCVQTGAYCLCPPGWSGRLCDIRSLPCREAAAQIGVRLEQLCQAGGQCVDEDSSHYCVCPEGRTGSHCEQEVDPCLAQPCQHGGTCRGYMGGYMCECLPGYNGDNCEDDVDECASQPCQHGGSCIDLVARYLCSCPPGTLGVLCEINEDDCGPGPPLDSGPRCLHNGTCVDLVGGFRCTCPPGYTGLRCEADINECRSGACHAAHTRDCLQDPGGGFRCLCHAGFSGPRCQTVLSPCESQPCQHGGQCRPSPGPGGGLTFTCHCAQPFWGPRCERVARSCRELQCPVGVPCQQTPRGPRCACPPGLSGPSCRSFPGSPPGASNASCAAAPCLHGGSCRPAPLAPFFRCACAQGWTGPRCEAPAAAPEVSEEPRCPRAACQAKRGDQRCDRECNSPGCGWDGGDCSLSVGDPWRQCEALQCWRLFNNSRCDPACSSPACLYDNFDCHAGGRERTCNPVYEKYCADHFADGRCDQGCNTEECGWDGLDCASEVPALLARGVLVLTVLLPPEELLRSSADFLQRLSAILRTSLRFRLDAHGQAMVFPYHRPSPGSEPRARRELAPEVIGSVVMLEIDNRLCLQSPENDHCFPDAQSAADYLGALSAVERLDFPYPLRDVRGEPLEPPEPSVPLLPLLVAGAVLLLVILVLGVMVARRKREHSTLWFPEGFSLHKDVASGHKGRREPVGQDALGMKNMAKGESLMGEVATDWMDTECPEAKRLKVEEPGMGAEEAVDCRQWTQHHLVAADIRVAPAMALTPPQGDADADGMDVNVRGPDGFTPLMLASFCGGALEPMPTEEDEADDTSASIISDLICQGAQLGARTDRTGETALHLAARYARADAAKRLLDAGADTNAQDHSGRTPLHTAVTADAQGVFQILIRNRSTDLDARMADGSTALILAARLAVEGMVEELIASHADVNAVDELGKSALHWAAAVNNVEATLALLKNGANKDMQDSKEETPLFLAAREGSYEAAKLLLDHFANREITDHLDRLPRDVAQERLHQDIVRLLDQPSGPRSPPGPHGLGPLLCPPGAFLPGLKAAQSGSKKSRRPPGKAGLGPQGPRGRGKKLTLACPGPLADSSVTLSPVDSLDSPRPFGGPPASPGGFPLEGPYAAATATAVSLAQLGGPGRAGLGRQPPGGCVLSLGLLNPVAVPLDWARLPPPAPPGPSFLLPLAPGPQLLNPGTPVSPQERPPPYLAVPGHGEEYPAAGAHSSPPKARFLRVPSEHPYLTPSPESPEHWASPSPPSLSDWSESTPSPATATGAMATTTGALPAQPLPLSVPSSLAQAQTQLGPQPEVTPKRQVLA

[10] = small-molecule microarray binders of probe aEGFR, primary screen, biochemical, biotinylated probe, 635/667 nm fluorescence (AID 1097); settings: higher = more signal;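 note: probe is a biotinylated anti-EGFR antibody binding compounds printed on slides; score combines fluorescence near 667 nm and signal to noise of each spot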
[11] = system: Plasmodium falciparum Sir2 (PF13_0152, Sir2A); assay: pfSir2 binders on small-molecule microarrays, primary screen, biochemical, small-molecule microarray, 635 nm fluorescence (AID 1098); settings: small-molecule microarray binding, fluorescence 635 nm; higher = more signal;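 note: score merges spot fluorescence intensity with its signal-to-noise ratio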
[12] = small-molecule microarray binders of probe aDKK1, primary screen, biochemical, biotinylated probe, 635/667 nm fluorescence (AID 1099); settings: higher = more signal;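 note: score merges 667nm spot fluorescence with signal to noise across triplicate slides; reference of the scale not given here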
[13] = small-molecule microarray binders of probe aCHRDL2, primary screen, biochemical, biotinylated probe, 635/667 nm fluorescence (AID 1100); settings: higher = more signal
[14] = splicing luciferase reporter signal modulators, primary screen, spliceosome inhibition project, cell-based, HEK293, splice +/- reporter (AID 1101); settings: luminescence, 24 h, higher = more signal, called active from +8 up or from −8 down;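 note: HEK293 cells carrying a splicing-competent luciferase reporter gene; test concentration not given here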
[15] = biological target: Fibroblast growth factor 10 (Homo sapiens) (UniProt O15520); assay: FGF10 binders on small-molecule microarrays, primary screen, biochemical, small-molecule microarray, 635 nm fluorescence (AID 1102); settings: FGF10 binding, fluorescence 635 nm, higher = more signal
Sequence of Fibroblast growth factor 10 (Homo sapiens) (O15520 whole entry, looked up): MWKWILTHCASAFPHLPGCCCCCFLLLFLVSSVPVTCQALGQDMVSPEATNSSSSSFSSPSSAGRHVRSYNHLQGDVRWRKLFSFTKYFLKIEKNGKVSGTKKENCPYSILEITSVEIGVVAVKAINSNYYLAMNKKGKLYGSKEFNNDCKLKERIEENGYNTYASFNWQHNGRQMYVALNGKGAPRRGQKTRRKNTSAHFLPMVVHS

[16] = system: glycogen synthase kinase-3 (GSK3A per assay name; protocol says GSK3B); assay: GSK3 binders on small-molecule microarrays, primary screen, biochemical, small-molecule microarray, 635 nm fluorescence, GSK3A (AID 1103); settings: small-molecule microarray binding, fluorescence 635 nm; higher = more signal; note: the record names both GSK3A and GSK3B
[17] = biological target: Epidermal growth factor receptor (Homo sapiens) (UniProt P00533); assay: EGFR binders on small-molecule microarrays, primary screen, biochemical, small-molecule microarray, 635 nm fluorescence (AID 1104); settings: EGFR binding, higher = more signal;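 note: score merges 667 nm emission intensity with spot signal to noise over triplicate slides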
Sequence of Epidermal growth factor receptor (Homo sapiens) (P00533 whole entry, looked up): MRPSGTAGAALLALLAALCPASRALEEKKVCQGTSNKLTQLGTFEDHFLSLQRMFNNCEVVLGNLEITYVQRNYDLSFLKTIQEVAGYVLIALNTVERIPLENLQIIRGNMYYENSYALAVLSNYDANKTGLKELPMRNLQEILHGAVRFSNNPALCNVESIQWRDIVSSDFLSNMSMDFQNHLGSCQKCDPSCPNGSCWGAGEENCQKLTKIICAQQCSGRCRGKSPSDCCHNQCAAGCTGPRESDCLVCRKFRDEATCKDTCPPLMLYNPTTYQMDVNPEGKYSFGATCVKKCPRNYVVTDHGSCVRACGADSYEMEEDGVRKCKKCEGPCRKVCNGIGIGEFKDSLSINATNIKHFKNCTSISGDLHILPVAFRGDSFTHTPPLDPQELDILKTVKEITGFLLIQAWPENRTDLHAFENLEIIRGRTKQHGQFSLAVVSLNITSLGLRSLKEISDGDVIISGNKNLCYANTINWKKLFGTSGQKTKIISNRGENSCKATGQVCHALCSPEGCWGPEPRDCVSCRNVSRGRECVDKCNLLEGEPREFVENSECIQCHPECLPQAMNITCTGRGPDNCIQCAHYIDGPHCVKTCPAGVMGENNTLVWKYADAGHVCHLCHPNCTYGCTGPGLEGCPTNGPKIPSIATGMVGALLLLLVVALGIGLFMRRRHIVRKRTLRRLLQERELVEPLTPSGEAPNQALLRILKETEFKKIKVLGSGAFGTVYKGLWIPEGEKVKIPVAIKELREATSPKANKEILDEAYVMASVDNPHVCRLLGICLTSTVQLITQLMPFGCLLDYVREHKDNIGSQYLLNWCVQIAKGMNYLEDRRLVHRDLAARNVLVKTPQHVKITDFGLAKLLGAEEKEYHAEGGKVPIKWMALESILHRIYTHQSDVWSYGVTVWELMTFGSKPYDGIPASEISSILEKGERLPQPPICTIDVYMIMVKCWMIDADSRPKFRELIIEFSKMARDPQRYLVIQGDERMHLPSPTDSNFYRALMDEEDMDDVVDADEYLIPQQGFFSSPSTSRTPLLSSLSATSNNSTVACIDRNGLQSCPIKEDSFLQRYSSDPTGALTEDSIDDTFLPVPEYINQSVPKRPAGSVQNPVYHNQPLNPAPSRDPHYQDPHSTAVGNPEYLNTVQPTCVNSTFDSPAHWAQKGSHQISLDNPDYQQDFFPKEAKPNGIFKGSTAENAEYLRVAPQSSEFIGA

[18] = biological target: Follistatin-related protein 3 (Homo sapiens) (UniProt O95633); assay: FSTL3 binders on small-molecule microarrays, primary screen, biochemical, small-molecule microarray, 635 nm fluorescence (AID 1105); settings: FSTL3 binding, higher = more signal;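 note: score merges emission near 667 nm and signal to noise per printed spot across three slides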
Sequence of Follistatin-related protein 3 (Homo sapiens) (O95633 whole entry, looked up): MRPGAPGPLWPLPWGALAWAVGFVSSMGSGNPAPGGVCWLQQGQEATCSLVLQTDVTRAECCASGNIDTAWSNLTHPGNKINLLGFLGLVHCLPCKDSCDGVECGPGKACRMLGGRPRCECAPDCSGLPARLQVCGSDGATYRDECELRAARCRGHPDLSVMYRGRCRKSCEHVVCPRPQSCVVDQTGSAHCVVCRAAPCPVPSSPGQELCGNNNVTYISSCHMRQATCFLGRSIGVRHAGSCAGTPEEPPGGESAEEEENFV

[19] = biological target: Dickkopf-related protein 1 (Homo sapiens) (UniProt O94907); assay: DKK1 binders on small-molecule microarrays, primary screen, biochemical, small-molecule microarray, 635 nm fluorescence scan (AID 1106); settings: DKK1 binding, higher = more signal;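 note: score merges emission near 667 nm with signal to noise over three replicate slides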
Sequence of Dickkopf-related protein 1 (Homo sapiens) (O94907 whole entry, looked up): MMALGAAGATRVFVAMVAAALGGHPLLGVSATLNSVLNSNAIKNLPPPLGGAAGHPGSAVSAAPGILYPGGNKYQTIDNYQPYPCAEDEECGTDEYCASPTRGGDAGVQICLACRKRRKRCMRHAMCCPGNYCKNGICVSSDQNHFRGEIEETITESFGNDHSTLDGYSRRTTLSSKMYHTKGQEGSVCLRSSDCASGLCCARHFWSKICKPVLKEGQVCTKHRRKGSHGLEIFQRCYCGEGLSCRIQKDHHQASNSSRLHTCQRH

[20] = system: Inhibin beta A chain (activin A); assay: INHBA (activin A) binders on microarrays, primary screen, biochemical, small-molecule microarray, 635 nm fluorescence scan (AID 1107); settings: small-molecule microarray binding, higher = more signal;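 note: mouse activin A protein probed at 4.33 µg/mL on printed slides; score merges bound-protein fluorescence near 667 nm with spot signal-to-noise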

## C=CCN1C(=O)[C@]2(O[C@H](CCO)[C@@H]([Si](C)(C)c3ccc(OC)cc3)[C@@H]2C)c2cc(N(C=O)c3ccccc3)ccc21
[1]
  composite z-score: 1.47
[2]
  z-score: 1.28 (inactive)
[3]
  z-score: 0.859 (inactive)
[4]
  z-score: 36.9 (active)
[5]
  composite z-score: 1.19
[6]
  z-score: 1.03 (inactive)
[7]
  composite z-score: -0.121
[8]
  composite z-score: -0.0888
[9]
  composite z-score: 0.649
[10]
  composite z-score: -0.0947
[11]
  composite z-score: 0.465
[12]
  composite z-score: -0.128
[13]
  composite z-score: 0.348
[14]
  z-score: -2.19 (inactive)
[15]
  composite z-score: -0.0285
[16]
  composite z-score: -0.116
[17]
  composite z-score: -0.414
[18]
  composite z-score: -0.0666
[19]
  composite z-score: -0.113
[20]
  composite z-score: 0.407

## [N-]=[N+]=Nc1ccccc1C[C@]1(C(=O)N2CCCCC2)COC(c2ccc(OCCCO)cc2)=N1
[1]
  composite z-score: 1.54
[2]
  z-score: 1.73 (inactive)
[3]
  z-score: -1.72 (inactive)
[4]
  z-score: 32.7 (active)
[5]
  composite z-score: 3.18
[6]
  z-score: 1.75 (inactive)
[7]
  composite z-score: -0.0631
[8]
  composite z-score: 0.753
[9]
  composite z-score: 1.08
[10]
  composite z-score: -0.0828
[11]
  composite z-score: -0.315
[12]
  composite z-score: 0.149
[13]
  composite z-score: 0.89
[14]
  z-score: -0.806 (inactive)
[15]
  composite z-score: 1.28
[16]
  composite z-score: 1.3
[17]
  composite z-score: -0.214
[18]
  composite z-score: 0.615
[19]
  composite z-score: -0.482
[20]
  composite z-score: 1.01

## [N-]=[N+]=Nc1ccccc1C[C@@]1(C(=O)N2CCCCC2)N=C(c2ccc(OCCCO)cc2)O[C@@H]1c1ccccc1N=[N+]=[N-]
[1]
  composite z-score: 0.919
[2]
  z-score: -1.16 (inactive)
[3]
  z-score: 0.123 (inactive)
[4]
  z-score: 1.18 (inactive)
[5]
  composite z-score: 2.45
[6]
  z-score: 0.799 (inactive)
[7]
  composite z-score: 0.605
[8]
  composite z-score: 0.169
[9]
  composite z-score: 0.884
[10]
  composite z-score: 0.29
[11]
  composite z-score: 0.95
[12]
  composite z-score: 1.32
[13]
  composite z-score: 1.32
[14]
  z-score: 0.766 (inactive)
[15]
  composite z-score: 0.914
[16]
  composite z-score: 1.05
[17]
  composite z-score: 0.105
[18]
  composite z-score: 0.673
[19]
  composite z-score: -0.0252
[20]
  composite z-score: 1.59

## CC(C)OC(=O)C=C1C[C@@H](c2cccc(Cl)c2)O[C@@H](c2cccc(Cl)c2)O1
[1]
  composite z-score: -0.341
[2]
  z-score: -0.338 (inactive)
[3]
  z-score: -5.58 (inactive)
[4]
  z-score: -0.764 (inactive)
[5]
  composite z-score: 1.99
[6]
  z-score: -0.391 (inactive)
[7]
  composite z-score: -0.0009
[8]
  composite z-score: -0.225
[9]
  composite z-score: -0.735
[10]
  composite z-score: -0.13
[11]
  composite z-score: 1.31
[12]
  composite z-score: 0.471
[13]
  composite z-score: 1.11
[14]
  z-score: 1.35 (inactive)
[15]
  composite z-score: 0.31
[16]
  composite z-score: 0.651
[17]
  composite z-score: -1.18
[18]
  composite z-score: -0.901
[19]
  composite z-score: -1.42
[20]
  composite z-score: 1.24

## CC(c1ccccc1)C(O)C1C=CC2C(=O)N(C)C(=O)C2N1NC(=O)OC(C)(C)C (stereo not given)
[1]
  composite z-score: 1.39
[2]
  z-score: 0.476 (inactive)
[3]
  z-score: 0.0391 (inactive)
[4]
  z-score: 0.299 (inactive)
[5]
  composite z-score: 3.43
[6]
  z-score: 0.0596 (inactive)
[7]
  composite z-score: 0.12
[8]
  composite z-score: 0.01
[9]
  composite z-score: 1.05
[10]
  composite z-score: -0.0859
[11]
  composite z-score: 1.16
[12]
  composite z-score: 0.354
[13]
  composite z-score: 0.488
[14]
  z-score: 1.18 (inactive)
[15]
  composite z-score: 1.02
[16]
  composite z-score: 1.28
[17]
  composite z-score: 0.469
[18]
  composite z-score: 0.907
[19]
  composite z-score: 0.237
[20]
  composite z-score: 0.633

## COc1ccc([Si](C)(C)[C@@H]2[C@@H](CC(=O)N3CCC[C@H]3CO)O[C@]3(C(=O)N(Cc4cccc(I)c4)c4ccccc43)[C@H]2C)cc1
[1]
  composite z-score: 1.53
[2]
  z-score: -1.23 (inactive)
[3]
  z-score: 0.0115 (inactive)
[4]
  z-score: 1.14 (inactive)
[5]
  composite z-score: 0.175
[6]
  z-score: 0.25 (inactive)
[7]
  composite z-score: 0.0678
[8]
  composite z-score: 1.62
[9]
  composite z-score: 1.08
[10]
  composite z-score: 0.0807
[11]
  composite z-score: 0.541
[12]
  composite z-score: 0.0446
[13]
  composite z-score: 0.0665
[14]
  z-score: -0.404 (inactive)
[15]
  composite z-score: 1.05
[16]
  composite z-score: 1.13
[17]
  composite z-score: 1.2
[18]
  composite z-score: 1.44
[19]
  composite z-score: 1.92
[20]
  composite z-score: 0.946

## NC(=O)N1C(=O)C2C(C1=O)C1C=C(CCCO)C2C(C2CC2)N1Cc1cc2c(cc1Br)OCO2 (stereo not given)
[1]
  composite z-score: -0.918
[2]
  z-score: -1.07 (inactive)
[3]
  z-score: -0.435 (inactive)
[4]
  z-score: -1.22 (inactive)
[5]
  composite z-score: 1.36
[6]
  z-score: -0.331 (inactive)
[7]
  composite z-score: -0.0778
[8]
  composite z-score: -0.0543
[9]
  composite z-score: 0.325
[10]
  composite z-score: -0.13
[11]
  composite z-score: -0.267
[12]
  composite z-score: -0.165
[13]
  composite z-score: 0.32
[14]
  z-score: 0.901 (inactive)
[15]
  composite z-score: -0.395
[16]
  composite z-score: -0.645
[17]
  composite z-score: -0.376
[18]
  composite z-score: -0.252
[19]
  composite z-score: -0.891
[20]
  composite z-score: 0.943

## O[C@@H](Cc1ccccc1)[C@@H](/C=C/C1CC1)NCc1cccc(Cl)c1
[1]
  composite z-score: -0.534
[2]
  z-score: -2.26 (inactive)
[3]
  z-score: -19 (active)
[4]
  z-score: -2.31 (inactive)
[5]
  composite z-score: -0.44
[6]
  z-score: -0.59 (inactive)
[7]
  composite z-score: 0.0558
[8]
  composite z-score: -1.08
[9]
  composite z-score: -0.419
[10]
  composite z-score: -0.296
[11]
  composite z-score: 1.2
[12]
  composite z-score: 0.081
[13]
  composite z-score: 1.31
[14]
  z-score: -0.944 (inactive)
[15]
  composite z-score: -1.46
[16]
  composite z-score: -0.638
[17]
  composite z-score: -1.14
[18]
  composite z-score: -0.78
[19]
  composite z-score: -1.61
[20]
  composite z-score: 0.157

## C#CCN1[C@@H](Cc2ccc(O)cc2)C(=O)O[C@H](Cc2ccccc2)[C@@H]1/C=C/C1CC1
[1]
  composite z-score: -0.193
[2]
  z-score: -0.257 (inactive)
[3]
  z-score: -4.95 (inactive)
[4]
  z-score: 1.09 (inactive)
[5]
  composite z-score: 0.602
[6]
  z-score: -0.495 (inactive)
[7]
  composite z-score: -0.144
[8]
  composite z-score: -0.204
[9]
  composite z-score: -0.139
[10]
  composite z-score: -0.0081
[11]
  composite z-score: -0.0032
[12]
  composite z-score: -0.366
[13]
  composite z-score: -0.337
[14]
  z-score: 1.99 (inactive)
[15]
  composite z-score: 0.172
[16]
  composite z-score: -0.102
[17]
  composite z-score: 0.002
[18]
  composite z-score: -0.149
[19]
  composite z-score: 0.0874
[20]
  composite z-score: 0.718

## CO[C@H]1O[C@H](CO)[C@@H](OC(=O)Nc2ccc(Br)cc2)[C@@H]2OC(=O)[C@H](Cc3cccc(Br)c3)C/C=C/C[C@@H](Cc3cccc(Br)c3)C(=O)O[C@@H]12
[1]
  composite z-score: 0.0859
[2]
  z-score: -0.163 (inactive)
[3]
  z-score: -2.81 (inactive)
[4]
  z-score: 30.3 (active)
[5]
  composite z-score: 0.763
[6]
  z-score: 1.26 (inactive)
[7]
  composite z-score: -0.112
[8]
  composite z-score: 0.594
[9]
  composite z-score: 0.911
[10]
  composite z-score: -0.0828
[11]
  composite z-score: 0.272
[12]
  composite z-score: -0.157
[13]
  composite z-score: 0.179
[14]
  z-score: -0.838 (inactive)
[15]
  composite z-score: 0.383
[16]
  composite z-score: -1.05
[17]
  composite z-score: -0.461
[18]
  composite z-score: 0.285
[19]
  composite z-score: -0.0367
[20]
  composite z-score: 0.0396
